Measured values published in PubChem BioAssay.
Activity calls are given as the source filed them.

Tests used:
[1] = E. coli DRC41 culture turbidity changes, primary screen, E. coli filamentation inducer project, strain DRC41, OD650, 48 h (AID 1152);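 further: E. coli MC1000 strain DRC41 lacking acrAB efflux pump and sulA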; settings: E. coli DRC41 (acrAB sulA), higher = more signal, called active from +8 up or from −8 down
[2] = small-molecule binders of probe aLefty1, primary screen, biochemical, small-molecule microarray, 635/667 nm fluorescence (AID 1153); settings: higher = more signal;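 further: score merges spot fluorescence with signal-to-noise ratio from the scanned slide images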
[3] = PSAC antagonists in infected red cells, primary screen, cell-based, P. falciparum Indochina, OD700, 1 h (AID 1154); settings: P. falciparum Indochina infected RBC osmotic lysis, higher = more signal, called active from +8 up or from −8 down
[4] = PSAC antagonists in infected red cells, primary screen, cell-based, P. falciparum Indochina, OD700, 2 h (AID 1155);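 further: lysis reports solute entry through the parasite surface anion channel PSAC; channel blockers reduce lysis of infected cells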; settings: P. falciparum Indochina infected erythrocytes, osmotic lysis OD700; higher = more signal, called active from +8 up or from −8 down
[5] = osmotic lysis modulators in infected erythrocytes, primary screen, PSAC antagonist project, cell-based, P. falciparum Indochina, OD700, 3 h (AID 1156); settings: higher = more signal, called active from +8 up or from −8 down
[6] = PSAC antagonists in infected red cells, primary screen, cell-based, P. falciparum Indochina, OD700, 18 h (AID 1157); settings: P. falciparum Indochina infected erythrocytes, osmotic lysis OD700, 18 h; higher = more signal, called active from +8 up or from −8 down
[7] = modulators of S6 phosphorylation in cells, primary screen, cell-based, A549, cytoblot, luminescence, serum-stimulated (AID 1158); settings: A549 phospho-S6 cytoblot, 5 h, higher = more signal;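 further: serum-stimulated A549 lung adenocarcinoma cells; signal is phosphorylated S6 detected by cytoblot immunostaining with HRP secondary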
[8] = molecular target: NADPH oxidase 2 (Homo sapiens) (UniProt P04839); assay: NOX2-dependent H2O2 signal modulators, primary screen, NOX inhibitor project, cell-based, HEK293-NOX2, PMA-stimulated, Amplex Red fluorescence (AID 1159); settings: 45 min, higher = more signal, called active from +8 up or from −8 down; further: test concentration not given here
Sequence of NADPH oxidase 2 (Homo sapiens) (P04839 whole entry, looked up): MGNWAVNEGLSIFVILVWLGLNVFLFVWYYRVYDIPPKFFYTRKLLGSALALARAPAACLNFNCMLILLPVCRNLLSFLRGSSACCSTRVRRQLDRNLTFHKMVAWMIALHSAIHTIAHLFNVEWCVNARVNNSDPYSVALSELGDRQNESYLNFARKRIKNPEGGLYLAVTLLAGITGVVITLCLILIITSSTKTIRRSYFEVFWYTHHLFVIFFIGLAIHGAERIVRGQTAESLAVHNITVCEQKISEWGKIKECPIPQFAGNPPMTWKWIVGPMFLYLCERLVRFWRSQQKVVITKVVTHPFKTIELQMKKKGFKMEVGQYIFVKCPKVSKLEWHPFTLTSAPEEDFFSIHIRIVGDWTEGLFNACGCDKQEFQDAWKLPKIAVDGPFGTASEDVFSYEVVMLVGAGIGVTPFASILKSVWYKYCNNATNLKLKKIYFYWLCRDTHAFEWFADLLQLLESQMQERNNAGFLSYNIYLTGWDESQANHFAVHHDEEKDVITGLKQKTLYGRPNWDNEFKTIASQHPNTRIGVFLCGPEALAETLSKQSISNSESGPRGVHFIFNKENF

[9] = molecular target: NADPH oxidase 4 (Homo sapiens) (UniProt Q9NPH5); assay: NOX4-dependent H2O2 signal modulators, primary screen, NOX inhibitor project, cell-based, HEK293-NOX4, tetracycline-induced, Amplex Red fluorescence (AID 1160); settings: 45 min, higher = more signal, called active from +8 up or from −8 down
Sequence of NADPH oxidase 4 (Homo sapiens) (Q9NPH5 whole entry, looked up): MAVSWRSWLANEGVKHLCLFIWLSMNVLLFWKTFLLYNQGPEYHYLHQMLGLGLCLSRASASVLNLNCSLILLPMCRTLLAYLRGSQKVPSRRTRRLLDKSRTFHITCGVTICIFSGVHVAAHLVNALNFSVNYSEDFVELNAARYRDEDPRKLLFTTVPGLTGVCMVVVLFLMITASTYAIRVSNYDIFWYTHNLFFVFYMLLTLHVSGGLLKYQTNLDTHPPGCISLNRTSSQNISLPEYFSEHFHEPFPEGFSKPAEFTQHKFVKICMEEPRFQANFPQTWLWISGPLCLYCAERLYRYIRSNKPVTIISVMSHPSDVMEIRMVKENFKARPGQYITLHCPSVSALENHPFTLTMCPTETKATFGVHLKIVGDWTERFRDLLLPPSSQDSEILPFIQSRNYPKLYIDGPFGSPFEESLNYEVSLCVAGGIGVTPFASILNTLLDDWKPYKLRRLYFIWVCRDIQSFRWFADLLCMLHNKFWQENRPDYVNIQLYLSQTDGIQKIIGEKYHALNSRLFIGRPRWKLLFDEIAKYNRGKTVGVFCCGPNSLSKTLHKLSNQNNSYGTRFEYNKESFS

[10] = molecular target: NADPH oxidase 5 (Homo sapiens) (UniProt Q96PH1); assay: NOX5-dependent H2O2 signal modulators, primary screen, NOX inhibitor project, cell-based, HEK293-NOX5, Amplex Red fluorescence (AID 1161); settings: HEK293-NOX5, ionomycin, 45 min, higher = more signal
Sequence of NADPH oxidase 5 (Homo sapiens) (Q96PH1 whole entry, looked up): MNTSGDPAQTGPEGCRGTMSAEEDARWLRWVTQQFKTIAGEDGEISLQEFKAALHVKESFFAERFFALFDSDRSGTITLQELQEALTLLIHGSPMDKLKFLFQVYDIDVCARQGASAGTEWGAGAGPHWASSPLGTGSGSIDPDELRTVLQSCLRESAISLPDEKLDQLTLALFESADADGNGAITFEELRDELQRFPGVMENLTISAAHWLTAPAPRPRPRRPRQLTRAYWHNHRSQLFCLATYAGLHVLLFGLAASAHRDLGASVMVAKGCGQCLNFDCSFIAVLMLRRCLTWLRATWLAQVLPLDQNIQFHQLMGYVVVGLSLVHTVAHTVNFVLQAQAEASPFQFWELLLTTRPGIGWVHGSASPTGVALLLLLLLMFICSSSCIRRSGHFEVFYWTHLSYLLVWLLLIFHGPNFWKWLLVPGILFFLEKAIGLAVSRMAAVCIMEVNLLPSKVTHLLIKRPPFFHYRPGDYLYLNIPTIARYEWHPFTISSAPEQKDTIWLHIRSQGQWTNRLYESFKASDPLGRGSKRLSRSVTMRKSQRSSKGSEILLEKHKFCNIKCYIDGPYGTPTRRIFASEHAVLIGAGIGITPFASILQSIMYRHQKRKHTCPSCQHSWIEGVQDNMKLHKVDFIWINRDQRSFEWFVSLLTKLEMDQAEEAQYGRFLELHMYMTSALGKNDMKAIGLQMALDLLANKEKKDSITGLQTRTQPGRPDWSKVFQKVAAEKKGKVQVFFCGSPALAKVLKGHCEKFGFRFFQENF

[11] = A549 cell viability effects, profiling panel, calcein-AM fluorescence, 48 h, basal (AID 1162); settings: higher = more signal; further: test concentration not given here
[12] = adipocyte viability effects, profiling panel, cell-based, 3T3-L1 adipocytes, calcein-AM fluorescence, 48 h, basal (AID 1163); settings: 3T3-L1 adipocytes viability, higher = more signal; further: test concentration not given here
[13] = HepG2 cell viability effects, profiling panel, calcein-AM fluorescence, 48 h, basal (AID 1164); settings: higher = more signal; further: test concentration not given here
[14] = MM1S cell viability effects, profiling panel, calcein-AM fluorescence, 48 h, basal (AID 1165); settings: higher = more signal;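 further: viability of MM1S multiple myeloma cells under basal unstimulated conditions; test concentration not given here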
[15] = basal RPMI8226 viability, no added stimulus, profiling panel, cell-based, calcein-AM fluorescence, 48 h, PK04 Diversity Set (AID 1166); settings: RPMI8226 myeloma viability, higher = more signal;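 further: cells grown under basal conditions without added stimulus; test concentration not given here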
[16] = basal HepG2 mitochondrial membrane potential changes, profiling panel, cell-based, JC-1 fluorescence, 24 h, 100 nL compound (AID 1167); settings: higher = more signal; further: test concentration not given here
[17] = basal 3T3-L1 adipocyte mitochondrial potential changes, profiling panel, cell-based, JC-1 fluorescence, 3T3-L1 adipocytes, 24 h, 100 nL compound (AID 1168); settings: JC-1 mitochondrial fluorescence, higher = more signal, called active from +8 up or from −8 down; further: test concentration not given here
[18] = basal RPMI8226 mitochondrial membrane potential changes, profiling panel, cell-based, JC-1 fluorescence, 24 h, 100 nL compound (AID 1169); settings: RPMI8226 myeloma, JC-1 mitochondrial potential fluorescence, higher = more signal; further: test concentration not given here
[19] = basal MM1S mitochondrial membrane potential changes, profiling panel, cell-based, JC-1 fluorescence, 24 h, 100 nL compound (AID 1170); settings: higher = more signal; further: test concentration not given here
[20] = A549 lung cancer cell viability effects, profiling panel, resazurin fluorescence, 24 h, PK04 Diversity Set (AID 1171); settings: higher = more signal, called active from +8 up or from −8 down; further: test concentration not given here

Structure (SMILES)	z-score [1]	composite z-score [2]	z-score [3]	z-score [4]	z-score [5]	z-score [6]	z-score [7]	z-score [8]	z-score [9]	z-score [10]	z-score [11]	z-score [12]	z-score [13]	z-score [14]	z-score [15]	z-score [16]	z-score [17]	z-score [18]	z-score [19]	z-score [20]
COc1ccc(-c2cc3c(c(CCc4ccccc4)n2)[Si](C(C)C)(C(C)C)O[C@H]3c2ccccc2)cn1	0.0534 (inactive)	-0.193	4.29 (inactive)	1.36 (inactive)	-0.449 (inactive)	0.775 (inactive)	-0.643	0.947 (inactive)	0.741 (inactive)	0.0862	0.359	-0.724	1.27	-1.82	-2.55	-2.71	-0.904 (inactive)	-0.405	-0.622	0.996 (inactive)
O=C1NC(=O)C2C1C=CC(C(O)c1ccc(F)cc1)N2Nc1ccc(Cl)cc1Cl (stereo not given)	-1.89 (inactive)	-0.017	3.43 (inactive)	0.615 (inactive)	-0.695 (inactive)	1.22 (inactive)	0.0765	-0.018 (inactive)	-5.68 (inactive)	-3.23	-2.35	-0.275	-3.57	-2.88	-2.29	-3.47	-0.472 (inactive)	-0.0645	0.174	-2.11 (inactive)
C=C(C)C1CN([C@H](CO)c2ccccc2)C(=O)/C1=C\c1ccccc1 (stereo not given in full)	1.01 (inactive)	-0.147	-0.0012 (inactive)	-0.916 (inactive)	-0.683 (inactive)	-1.8 (inactive)	1.59	-0.00303 (inactive)	0.0494 (inactive)	-1.27	-0.121	1.55	0.0701	-0.313	-1.89	-1.11	0.0548 (inactive)	0.354	-1.06	-0.846 (inactive)
C=CC[C@]1(C(=O)NCCN2CCOCC2)N=C(c2ccc(OCCCO)cc2)O[C@H]1c1ccccc1	-0.151 (inactive)	0.296	4.72 (inactive)	0.644 (inactive)	0.168 (inactive)	0.275 (inactive)	-0.45	0.0905 (inactive)	-0.0559 (inactive)	0.115	-0.139	-0.0761	-0.0656	-0.736	0.0634	-0.607	-0.442 (inactive)	-0.176	-0.255	1.63 (inactive)
Cc1ccc(N2C(=O)c3ccccc3[C@@H](C(=O)NCCN3CCOCC3)[C@@H]2c2ccc(CO)cc2)nc1	0.279 (inactive)	-0.303	0.443 (inactive)	-0.229 (inactive)	-0.319 (inactive)	0.155 (inactive)	-0.334	0.335 (inactive)	-0.36 (inactive)	-1.86	-0.619	0.112	-0.45	0.128	0.0765	-0.274	0.111 (inactive)	-0.171	0.235	0.444 (inactive)
COc1ccc(NN2C(C(O)c3ccc(F)cc3)C=CC3C(=O)N(C4CCCCC4)C(=O)C32)cc1 (stereo not given)	-1.24 (inactive)	0.0561	5.76 (inactive)	1.42 (inactive)	0.37 (inactive)	0.856 (inactive)	-0.54	-1.73 (inactive)	-3.25 (inactive)	-1.23	-0.705	-0.17	-0.0716	-1.05	-1.08	-0.496	-1.23 (inactive)	-0.169	-0.191	0.227 (inactive)
C=C(/C=C\CNS(=O)(=O)c1ccc(C)cc1)[C@H](O)[C@H]1CCCN1S(=O)(=O)c1ccccc1[N+](=O)[O-]	-0.473 (inactive)	-0.0366	12.1 (active)	2.16 (inactive)	1.03 (inactive)	0.77 (inactive)	-0.208	-0.264 (inactive)	-2.04 (inactive)	-1.77	-0.635	0.186	-1.3	-3.14	-1.51	-3.05	-0.955 (inactive)	-0.938	-0.671	0.0403 (inactive)
COc1c(C)cc(-c2nc(-c3ccccc3)c3c(c2C)CO[Si]3(C(C)C)C(C)C)cc1C	-1.31 (inactive)	0.0505	0.614 (inactive)	0.521 (inactive)	-0.81 (inactive)	0.261 (inactive)	0.564	-0.41 (inactive)	0.529 (inactive)	-2.03	-0.926	-1.12	-0.518	-0.532	-0.931	-0.175	-1.19 (inactive)	0.379	-0.294	1.44 (inactive)
COC(=O)C(CC#Cc1ccc2c(c1)[C@]1(C(=O)N2)[C@H](c2ccccc2OCCO)N2[C@H](c3ccccc3)[C@H](c3ccccc3)OC(=O)[C@H]2[C@@H]1C(=O)N1CCN(c2ncccn2)CC1)C(=O)OC	-0.577 (inactive)	-0.0984	3.02 (inactive)	1.49 (inactive)	0.928 (inactive)	0.565 (inactive)	-0.512	0.803 (inactive)	0.849 (inactive)	2.23	-0.071	-1.46	0.496	-3.23	-4.35	-0.735	0.181 (inactive)	-1.11	-1.92	0.103 (inactive)
COCCOC(=O)N1C(=O)[C@@]2(c3cc(C#CCC(C(=O)OC)C(=O)OC)ccc31)[C@H](C(N)=O)[C@H]1C(=O)O[C@H](c3ccccc3)[C@H](c3ccccc3)N1[C@@H]2c1ccccc1OCCO	1.08 (inactive)	-0.189	8.08 (active)	2.37 (inactive)	2.67 (inactive)	1.05 (inactive)	4.47	1.02 (inactive)	0.826 (inactive)	-1.13	1.3	1.27	0.645	-2.97	-3.48	0.142	1.83 (inactive)	-0.79	-1.62	-0.175 (inactive)
CCOC(=O)C[C@H]1[C@H](OC(=O)Cc2ccc3c(c2)OCO3)[C@@H](NC(=O)CC(C)C)c2cc(OCCCO)ccc2N1C(=O)c1ccc2ccccc2n1	0.685 (inactive)	0.0004	2.75 (inactive)	-1.19 (inactive)	-0.161 (inactive)	-2.54 (inactive)	0.806	0.0707 (inactive)	-0.356 (inactive)	-1.54	0.415	1.37	-0.236	0.383	-0.577	0.218	0.0499 (inactive)	0.01	-0.659	0.194 (inactive)
COc1cccc(C)c1NC(=O)O[C@H]1[C@H](OC(=O)Nc2ccc3c(c2)OCO3)[C@H](OC(=O)Nc2ccc3c(c2)OCO3)[C@@H](OC)O[C@@H]1CO	-0.66 (inactive)	0.855	10.7 (active)	1.4 (inactive)	1.14 (inactive)	0.691 (inactive)	-0.0632	-1.52 (inactive)	-0.848 (inactive)	-1.37	-0.934	0.372	-0.997	-1.62	-1.82	-0.514	0.308 (inactive)	-0.136	-0.724	-0.654 (inactive)
O=C1O[C@H](c2ccccc2)[C@H](c2ccccc2)N2[C@H]1[C@@H](C(=O)Nc1nc3ccccc3s1)[C@]1(C(=O)Nc3ccccc31)[C@H]2c1ccccc1OCCO	0.185 (inactive)	0.347	7.3 (inactive)	5.1 (inactive)	-5.41 (inactive)	1.79 (inactive)	0.354	1.47 (inactive)	0.862 (inactive)	1.86	-1.59	0.842	-1.97	-1.61	-3.67	-2.27	4.1 (inactive)	-1.16	-1.37	-2.35 (inactive)
